In PubChem BioAssay (NCI):
Values joined by “and” are separate entries in the source; they are usually repeats but may differ in a detail not shown here. Equal values may be shown once. The panel holds about 83,000 compounds, 20% with a hit somewhere; the sample as a whole holds those more often.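 Interpretation: 100, growth as untreated; towards 0, rising growth inhibition; 0, no net growth; 0 to -100, cell death. Compounds scoring below 10 were considered active.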 Active and inactive are the calls of the source.

System: MDA-MB-468 breast
Assay: NCI-60 one-dose screen, 48 h (100 = growth as untreated, 0 = no growth, -100 = all killed)
Details: 10 µM unless noted

Row | SMILES | growth
1 | CC(=O)Cc1cc(-c2cc(CC(C)=O)[nH]n2)n[nH]1 | 103% (inactive)
2 | CCCCCN1C=C/C(=C\C(=O)N(C)c2ccc(Oc3ccccc3)cc2)c2ccccc21 | 22.3% (inactive)
3 | CCOc1ccc(-n2nc(C(=O)Nc3ccccc3)nc2-c2cc(OC)c(OC)c(OC)c2)cc1 | 42.5% (inactive)
4 | CCOC(=O)C(C#N)=C1CCN(C)CC1 | 123% (inactive)
5 | c1ccc(CNc2ccc3nc(CCC4CCCCC4)[nH]c3c2)cc1 | 43% (inactive)
6 | CC(C)(C)c1cc(NC(=O)Nc2ccc(-c3cn4c5c(sc4n3)CCc3c[nH]cc3-5)cc2)no1 | 22.6% (inactive)
7 | O=C(O)CCCn1c(SCc2c(Cl)cccc2Cl)nc2ccsc2c1=O | -4.76% (active)
8 | CCOC(=O)c1cc(C(=O)c2cc(OC)cc(OC)c2)n2ccccc12 | 30.2% (inactive)
9 | COc1cc(/C=C/c2cc(/C=C/c3ccc(O)c(OC)c3)n(C(=O)Nc3ccc(Cl)cc3)n2)ccc1O | -26.4% (active)
10 | COc1ccc(-n2nc(C)c3c(Nc4ccc(NC(=O)Nc5c(Cl)cccc5Cl)cc4)ncnc32)cc1 | 27.9% (inactive)
11 | CN(C)c1ccc(C(=C2C=CC(=[N+](C)C)C=C2)c2ccc(N(C)C)cc2)cc1 (tested in a mixture with another compound) | -95% (active)
12 | c1ccc2nc(N3CCOCC3)c(N3CCCCC3)nc2c1 | 94% (inactive)
13 | O/N=C1\c2ccccc2-c2ccc(F)cc21 | 9.23% (active)
14 | CCOC(=O)c1cc2c(n1Cc1cc(OC)c(OC)c(OC)c1)-c1oncc1CCC2 | 15.7% (inactive)
15 | CCCCC/C=C/C(=O)CCc1ccc(O)c(OC)c1 | 65.8% (inactive)
16 | O=C(Nc1ccc(F)cc1)Nc1ccccc1CNc1nc(Nc2ccc(OCCN3CCCC3)cc2)ncc1Cl | -44.1% (active)
17 | Cn1cc(-c2nonc2-c2c[nH]c3ccccc23)c2cc(Br)ccc21 | 59.5% (inactive)
18 | O=C(Nc1ccc(OS(=O)(=O)c2ccccc2)cc1)C1CCCCC1 | 103% (inactive)
19 | COc1ccc(C2=Nc3c(N)nc(N)nc3NC(c3cccc(Nc4ccnc5cc(C(F)(F)F)ccc45)c3)C2)cc1 (stereo not given) | 46.1% (inactive)
20 | CCCCCCNCc1cc(C(C)(C)C)cc(CNCCCCCC)c1O | -89.8% (active)

Row | SMILES | growth
21 | CNC(=O)c1cn2c3c(c(N4CCN(C)CC4)c(F)cc3c1=O)OC[C@@H]2C | 97.7% (inactive)
22 | COc1cc(Br)c(OC)cc1Br | 95.5% (inactive)
23 | O=[N+]([O-])c1ccc(Oc2nc(Nc3ccc(O[C@H]4CO[C@H]5[C@@H]4OC[C@@H]5O)c(Cl)c3)ncc2F)c(Cl)c1 | 15.8% (inactive)
24 | CCCC#CCN(CC)CC | 99.1% (inactive)
25 | CCOC(=O)c1cc(C(=O)c2cc(OC)c(OC)c(OC)c2)n2ncc3ccccc3c12 | 66% (inactive)
26 | O=C1C(Cl)=C(Cl)C(=O)c2c1nc1n2CCCC1 | 96.7% (inactive)
27 | CCOc1ccccc1-n1c(CN2CCN(C(=O)COc3ccc(CNCCCCCCN4C5CCCC4CC(OC(=O)Nc4cc(C)ccc4OC)C5)cc3)CC2)nc2ccccc2c1=O (stereo not given) | -79.1% (active)
28 | COC(=O)c1c2c(c(C)[n+]([O-])c1C)C(=O)C=C(NCc1ccc(F)c(Cl)c1)C2=O | -70.5% (active)
29 | C/C(N)=C(\C#N)C(=O)c1ccccc1 | 97.7% (inactive)
30 | CCOC(=O)/C=C/c1c(C)[nH]c(=O)[nH]c1=O | 72.8% (inactive)
31 | COc1cc(C)cc2oc3oc(=N)c(C(=O)c4ccccc4)cc3c(=O)c12 | 108% (inactive)
32 | CN(C)CCCN1c2ccccc2Sc2ccc(Cl)cc21 | 9.1% (active) and 105% (inactive) and 77.4% (inactive)
33 | CCOC(=O)C1=C(C)N2C(=NC3=C(CCCC/C3=C\c3cc(OC)c(OC)c(OC)c3)C2c2cc(OC)c(OC)c(OC)c2)S1 (stereo not given) | 25.2% (inactive)
34 | CCn1cc(C(=O)O)c(=O)c2cc(F)c(N3CCN(CC(=O)Nc4ccc(/C(C)=N/OC)cc4)CC3)cc21 | 102% (inactive)
35 | CCC(C(=O)[C@@H](C)[C@@H](O)[C@H](C)[C@@H]1O[C@@H]([C@@H](CC)C(=O)ONC(=O)c2ccccc2)CC[C@@H]1C)[C@H]1O[C@]2(C=CC(=O)[C@]3(CC[C@@](C)([C@H]4CC[C@](O)(CC)[C@H](C)O4)O3)O2)[C@H](C)C[C@@H]1C (stereo not given in full) | -33.2% (active)
36 | Cn1/c(=N/NC(N)=S)ccc2ccccc21 | 24.9% (inactive)
37 | COc1cc(-c2nn(-c3ccc(NC(=O)Nc4ccc(Cl)c(Cl)c4)cc3)cc2-c2ccncc2)ccc1Cl | 30.4% (inactive)
38 | Cc1nc(/N=C(N)/N=C(\N)c2cccc(Br)c2)sc1C | 32.5% (inactive)
39 | COc1ccc(/C(C#N)=C/c2cc(OC)c(OC)c(OC)c2)cc1 | 27.6% (inactive)
40 | O=C(Nc1ccc(-n2cc(-c3ccncc3)c(-c3ccc(O)c(Cl)c3)n2)cc1)c1ccc(Cl)c(C(F)(F)F)c1 | 27.5% (inactive)
